Experimental data as given in PubChem BioAssay (EPA / NIEHS).
Records with an inconclusive call do not appear. The source made the active and inactive calls. The calls were made as follows: active = hit-call score of the fitted dose curve at least 0.9, where 1 is the maximum; inconclusive = response in the unintended direction; inactive = score below 0.9.

Target: AR (gene 367) (UniProt P10275)
Sequence (P10275 whole entry, looked up): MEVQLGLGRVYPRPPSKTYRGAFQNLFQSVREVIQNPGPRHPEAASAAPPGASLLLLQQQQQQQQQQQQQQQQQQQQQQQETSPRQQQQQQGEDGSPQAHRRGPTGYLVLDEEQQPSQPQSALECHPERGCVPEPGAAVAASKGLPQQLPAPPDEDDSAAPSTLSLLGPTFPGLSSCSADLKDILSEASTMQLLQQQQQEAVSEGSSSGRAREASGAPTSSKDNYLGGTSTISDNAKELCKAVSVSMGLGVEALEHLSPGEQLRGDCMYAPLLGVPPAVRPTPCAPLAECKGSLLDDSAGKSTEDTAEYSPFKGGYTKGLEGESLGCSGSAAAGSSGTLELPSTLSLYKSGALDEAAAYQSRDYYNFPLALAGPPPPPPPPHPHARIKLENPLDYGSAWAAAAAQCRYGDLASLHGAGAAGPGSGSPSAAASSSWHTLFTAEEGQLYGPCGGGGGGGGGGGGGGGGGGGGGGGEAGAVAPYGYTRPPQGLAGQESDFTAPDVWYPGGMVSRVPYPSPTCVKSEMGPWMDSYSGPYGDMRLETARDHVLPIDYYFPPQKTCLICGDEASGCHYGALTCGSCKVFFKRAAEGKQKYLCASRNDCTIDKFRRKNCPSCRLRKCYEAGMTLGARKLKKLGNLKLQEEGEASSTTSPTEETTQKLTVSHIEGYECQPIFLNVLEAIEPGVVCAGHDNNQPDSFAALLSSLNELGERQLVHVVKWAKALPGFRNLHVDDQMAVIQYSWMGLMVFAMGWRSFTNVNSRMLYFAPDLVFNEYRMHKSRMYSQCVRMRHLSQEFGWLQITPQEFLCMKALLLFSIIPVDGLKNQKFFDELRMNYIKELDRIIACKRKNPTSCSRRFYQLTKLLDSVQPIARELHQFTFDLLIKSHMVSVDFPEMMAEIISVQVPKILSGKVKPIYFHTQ
Assay: ACEA_AR_antagonist_80hr: ACEA Biosciences xCELLigence Real-Time Cell Analysis on Androgen Receptor Antagonism for Proliferation (AID 2283787);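 also: 22Rv1 human prostate cancer cells with growth followed by electrical impedance; hits lower the impedance growth signal relative to DMSO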
Method in brief: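 22Rv1 cells in assay medium, growth tracked by electrical impedance; compounds eight-point 1:4 dilutions from 100 uM final, duplicate plates. Endpoint at 80 h; loss of signal versus DMSO.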
For `O=[N+]([O-])c1c(Cl)c(Cl)c(Cl)c(Cl)c1Cl`, the AC50 was 74.6 µM (active).
In the case of `C[C@H]1[C@H](c2ccc(Cl)cc2)SC(=O)N1C(=O)NC1CCCCC1`, the AC50 is reported as 19.1 µM (active).
With `CCCN(CCC)c1c([N+](=O)[O-])cc(C(F)(F)F)cc1[N+](=O)[O-]` the AC50 was 62.7 µM (active).
For `O=S1OCC2C(CO1)C1(Cl)C(Cl)=C(Cl)C2(Cl)C1(Cl)Cl` (stereo unspecified), the AC50 was 9.11 µM (active).
In the case of `CCOC1Oc2ccc(OS(C)(=O)=O)cc2C1(C)C` (stereo unspecified), the AC50 is reported as 50 µM (active).
With `CCC(C)(C)C(=O)OC1=C(c2ccc(Cl)cc2Cl)C(=O)OC12CCCCC2` the outcome was “inactive”.
In the case of `Cc1[nH]c(=O)n(C(C)(C)C)c(=O)c1Cl`, the outcome is reported as “inactive”.
With `Oc1ccc(Cl)cc1Cc1ccccc1` the AC50 was 11.2 µM (active).
In the case of `C#CCN1C(=O)COc2cc(F)c(N3C(=O)C4=C(CCCC4)C3=O)cc21`, the AC50 is reported as 64.5 µM (active).
In the case of `O=C(O)CCCOc1ccc(Cl)cc1Cl`, the outcome is reported as “inactive”.
For `O=[N+]([O-])/N=C1\NCCN1Cc1ccc(Cl)nc1`, the outcome was “inactive”.

Target: Estrogen receptor beta (Homo sapiens) (UniProt Q92731)
Sequence (Q92731 whole entry, looked up): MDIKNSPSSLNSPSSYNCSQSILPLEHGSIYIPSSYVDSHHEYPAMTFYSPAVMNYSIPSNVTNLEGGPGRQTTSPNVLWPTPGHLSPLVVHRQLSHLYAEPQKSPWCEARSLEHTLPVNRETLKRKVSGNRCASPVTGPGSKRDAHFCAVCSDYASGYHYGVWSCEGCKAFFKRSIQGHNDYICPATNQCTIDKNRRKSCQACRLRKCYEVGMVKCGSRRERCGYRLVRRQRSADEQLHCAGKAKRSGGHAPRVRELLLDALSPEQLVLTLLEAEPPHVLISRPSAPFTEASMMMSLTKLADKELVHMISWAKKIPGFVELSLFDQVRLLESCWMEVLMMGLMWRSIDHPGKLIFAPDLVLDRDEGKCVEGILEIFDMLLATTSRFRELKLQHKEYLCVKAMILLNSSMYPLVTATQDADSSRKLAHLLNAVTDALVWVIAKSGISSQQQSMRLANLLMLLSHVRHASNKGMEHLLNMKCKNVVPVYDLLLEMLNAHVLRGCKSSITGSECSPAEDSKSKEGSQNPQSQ
Assay: ATG_hERb_XSP1: Attagene TRANS-FACTORIAL Multi-Species (XSP1) HepG2 Assay for human Estrogen Receptor (ESR2) (AID 2283788)
Method in brief: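 HepG2 cells transiently transfected with GAL4-UAS multiplexed reporter units, 3 nM 6-alpha-fluorotestosterone present; 24 h exposure. Reporter mRNA measured by RT-PCR, fluorescent labelling and capillary electrophoresis; gain of signal fitted against DMSO.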
With `COP(=S)(OC)Oc1ccc(SC)c(C)c1` the AC50 was 22.2 µM (active).
With `CCCN(CCOc1c(Cl)cc(Cl)cc1Cl)C(=O)n1ccnc1` the outcome was “inactive”.
With `CC1(C)C(C=C(Cl)Cl)C1C(=O)OC(C#N)c1ccc(F)c(Oc2ccccc2)c1` (stereo unspecified) the outcome was “inactive”.
With `Oc1cc(Cl)ccc1Oc1ccc(Cl)cc1Cl` the outcome was “inactive”.
With `Oc1ccc(Cl)cc1Cc1ccccc1` the outcome was “inactive”.

Target: GAL4 Transcription Factor (Internal Marker), GAL4 (gene 855828) (UniProt P04386)
Sequence (P04386 whole entry, looked up, the tested form may be a part): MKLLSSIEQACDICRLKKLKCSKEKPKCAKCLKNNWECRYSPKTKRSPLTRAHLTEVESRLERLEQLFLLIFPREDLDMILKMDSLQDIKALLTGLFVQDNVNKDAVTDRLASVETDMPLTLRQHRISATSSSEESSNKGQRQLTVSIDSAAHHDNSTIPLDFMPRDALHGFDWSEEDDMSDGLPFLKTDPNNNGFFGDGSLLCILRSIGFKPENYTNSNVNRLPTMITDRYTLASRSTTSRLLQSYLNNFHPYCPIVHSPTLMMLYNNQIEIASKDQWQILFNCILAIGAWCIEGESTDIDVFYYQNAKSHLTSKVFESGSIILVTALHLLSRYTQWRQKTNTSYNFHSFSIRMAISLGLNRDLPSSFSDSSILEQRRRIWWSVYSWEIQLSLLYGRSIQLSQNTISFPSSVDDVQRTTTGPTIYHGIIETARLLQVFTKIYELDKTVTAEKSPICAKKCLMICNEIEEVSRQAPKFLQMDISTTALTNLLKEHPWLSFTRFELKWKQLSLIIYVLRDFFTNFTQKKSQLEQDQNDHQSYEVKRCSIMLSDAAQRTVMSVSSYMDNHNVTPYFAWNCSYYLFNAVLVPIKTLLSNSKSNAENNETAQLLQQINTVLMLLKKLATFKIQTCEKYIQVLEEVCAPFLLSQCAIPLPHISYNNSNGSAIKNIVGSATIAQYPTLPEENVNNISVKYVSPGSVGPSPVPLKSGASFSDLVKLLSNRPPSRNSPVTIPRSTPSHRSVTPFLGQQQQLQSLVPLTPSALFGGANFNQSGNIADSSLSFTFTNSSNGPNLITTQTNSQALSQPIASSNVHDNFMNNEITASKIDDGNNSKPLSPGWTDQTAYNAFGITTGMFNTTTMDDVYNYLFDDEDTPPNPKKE
Assay: ATG_GAL4_XSP1: Attagene TRANS-FACTORIAL Multi-Species (XSP1) HepG2 Assay for GAL4 Transcription Factor (Internal Marker) (AID 2283789)
Method in brief: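 HepG2 cells transiently transfected with multiplexed GAL4-UAS reporter units were exposed for 24 h with 3 nM 6-alpha-fluorotestosterone present. Reporter mRNA was quantified by RT-PCR, FAM labelling, HpaI digestion and capillary electrophoresis; background-control readout, gain-of-signal versus DMSO.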
For `COP(=S)(OC)Oc1ccc(SC)c(C)c1`, the outcome was “inactive”.
With `Oc1cc(Cl)ccc1Oc1ccc(Cl)cc1Cl` the outcome was “inactive”.
In the case of `CCOCN(C(=O)CCl)c1c(C)cccc1CC`, the outcome is reported as “inactive”.

Tested on: not listed separately
Assay: ATG_M_06_XSP1: Attagene TRANS-FACTORIAL Multi-Species (XSP1) HepG2 Assay for M06 Transcription Factor (Internal Marker) (AID 2283790)
Description: (§1) ATG_XSP1_multi-species_TRANS is a cell-based, multiplexed assay created by modifying the existing Attagene TRANS-FACTORIAL system to include a panel of nuclear receptors from some or all the following species: human (Homo sapiens), mouse (Mus musculus), frog (Xenopus laevis), zebrafish (Danio rerio), chicken (Gallus gallus), and turtle (Chrysemys picta). The ECOTOX-FACTORIAL format uses HepG2, a human liver cell line, with measurements taken at 24 hours after chemical dosing in a 24-well plate. Xsp1 included 3 nM 6-alpha-fluorotestosterone to partially stimulate the androgen receptor.ATG_M_06_XSP1 is one of 29 assay components measured or calculated from the ATG_XSP1_multi-species_TRANS assay. It is designed to make measurements of mRNA induction, a form of inducible reporter, as detected with fluorescence intensity signals by Reverse transcription polymerase chain reaction (RT-PCR) and Capillary electrophoresis technology.This assay endpoint, ATG_M_06_XSP1, was analyzed in the positive analysis fitting direction relative to DMSO as the negative control and baseline of activity. Using a type of inducible reporter, measures of mRNA for gain-of-signal activity can be used to understand the background control at the transcription factor-level as they relate to the gene. Furthermore, this assay endpoint can be referred to as a secondary readout, because this assay has produced multiple assay endpoints where this one serves a background control function. To generalize the intended target to other relatable targets, this assay endpoint is annotated to the background measurement intended target family, where the subfamily is internal marker.
(§2) Human liver HepG2 cells are transiently transfected with multiple reporter transcription units (MRTUs) in 6-well plates using FuGene 6 reagent (Roche; 3 ml FuGene/1 mg DNA). The MRTU constructs are regulated by a cis-regulating element (promoter). […] A major difference between the CIS and TRANS system is that in CIS activities of endogenous TFs are measured, whereas the TRANS assay evaluates changes in activities of exogenous, chimeric NR-Gal4 proteins. […] At the end of 24 hour incubation, total RNA was isolated using TriZol reagent (Invitrogen). The isolated RNA is then reverse-transcribed using oligo(dT) primer and Mo-MLV reverse transcriptase (Invitrogen) with DNAse I (Ambion) treatment for 30 min. The one-tenth of the produced cDNA was amplified by PCR using Taq DNA polymerase (Invitrogen) and two reporter sequence-specific primers. The PCR products were fluorescently labeled by primer extension with 6-arboxyfluorescein (6-FAM) 5'-labeled reporter sequence-specific primer (2 min at 95 C, 20 s at 68 C and 10 min at 72 C) and these products were digested with 5U of HpaI (New England Biolabs) for 2h at 37 C. The fragments were purified using Qiaquick PCR columns (Qiagen), analyzed on an ABI 3130xL genetic analyzer (Applied Biosystems) with peak positions identified by using a set of X-rhodamine (ROX)-labeled MapMarker1000 molecular weight standards (BioVentures). The raw capillary electrophoresis data was processed using Attagraph software (Attagene).
With `COP(=S)(OC)Oc1ccc(SC)c(C)c1` the outcome was “inactive”.
For `CCCN(CCC)c1c([N+](=O)[O-])cc(C(F)(F)F)cc1[N+](=O)[O-]`, the outcome was “inactive”.
In the case of `O=S1OCC2C(CO1)C1(Cl)C(Cl)=C(Cl)C2(Cl)C1(Cl)Cl` (stereo unspecified), the outcome is reported as “inactive”.
In the case of `CC1(C)C(C=C(Cl)Cl)C1C(=O)OC(C#N)c1ccc(F)c(Oc2ccccc2)c1` (stereo unspecified), the outcome is reported as “inactive”.
For `Oc1cc(Cl)ccc1Oc1ccc(Cl)cc1Cl`, the outcome was “inactive”.
For `Oc1ccc(Cl)cc1Cc1ccccc1`, the outcome was “inactive”.

Tested on: not listed separately
Assay: ATG_M_61_XSP1: Attagene TRANS-FACTORIAL Multi-Species (XSP1) HepG2 Assay for M61 Transcription Factor (Internal Marker) (AID 2283797)
Method in brief: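 HepG2 cells transiently transfected with multiplexed GAL4-driven reporter units, dosed 24 h with 3 nM 6-alpha-fluorotestosterone present. Reporter mRNA quantified by RT-PCR, 6-FAM labelling, HpaI digestion and capillary electrophoresis; internal-marker background control, gain of signal versus DMSO.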
In the case of `COP(=S)(OC)Oc1ccc(SC)c(C)c1`, the outcome is reported as “inactive”.
With `CCCN(CCC)c1c([N+](=O)[O-])cc(C(F)(F)F)cc1[N+](=O)[O-]` the outcome was “inactive”.
For `O=S1OCC2C(CO1)C1(Cl)C(Cl)=C(Cl)C2(Cl)C1(Cl)Cl` (stereo unspecified), the outcome was “inactive”.
For `CC1(C)C(C=C(Cl)Cl)C1C(=O)OC(C#N)c1ccc(F)c(Oc2ccccc2)c1` (stereo unspecified), the outcome was “inactive”.
For `Oc1cc(Cl)ccc1Oc1ccc(Cl)cc1Cl`, the outcome was “inactive”.
In the case of `Oc1ccc(Cl)cc1Cc1ccccc1`, the outcome is reported as “inactive”.

Tested on: not listed separately
Assay: ATG_M_19_XSP1: Attagene TRANS-FACTORIAL Multi-Species (XSP1) HepG2 Assay for M19 Transcription Factor (Internal Marker) (AID 2283798)
Description: as §1, with “receptor.ATG_M_19_XSP1” for “receptor.ATG_M_06_XSP1”, “ATG_M_19_XSP1,” for “ATG_M_06_XSP1,”
as §2, with “The one-tenth of the produced cDNA was amplified by PCR using Taq DNA polymerase (Invitrogen) and two reporter sequence-specific primers. The PCR products were fluorescently labeled by primer extension with 6-arboxyfluorescein (6-FAM) 5'-labeled reporter sequence-specific primer (2 min at 95 C, 20 s at 68 C and 10 min at 72 C) and these products were digested with 5U of HpaI (New England Biolabs) for 2h at 37 C.” left out, “The raw capillary electrophoresis data was processed using Attagraph software (Attagene).” left out
In the case of `O=S1OCC2C(CO1)C1(Cl)C(Cl)=C(Cl)C2(Cl)C1(Cl)Cl` (stereo unspecified), the outcome is reported as “inactive”.
For `CCCN(CCOc1c(Cl)cc(Cl)cc1Cl)C(=O)n1ccnc1`, the outcome was “inactive”.
For `CCOCN(C(=O)CCl)c1c(C)cccc1CC`, the outcome was “inactive”.
For `O=S(=O)(O)C(F)(F)C(F)(F)C(F)(F)C(F)(F)C(F)(F)C(F)(F)C(F)(F)C(F)(F)F`, the outcome was “inactive”.

Tested on: not listed separately
Assay: ATG_M_32_XSP1: Attagene TRANS-FACTORIAL Multi-Species (XSP1) HepG2 Assay for M32 Transcription Factor (Internal Marker) (AID 2283799)
Method in brief: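 HepG2 cells transiently transfected with multi-species TRANS reporter units, dosed 24 h with 3 nM 6-alpha-fluorotestosterone present. Internal-marker reporter mRNA quantified by RT-PCR and capillary electrophoresis; positive-direction fit versus DMSO.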
In the case of `COP(=S)(OC)Oc1ccc(SC)c(C)c1`, the outcome is reported as “inactive”.
With `CCCN(CCOc1c(Cl)cc(Cl)cc1Cl)C(=O)n1ccnc1` the outcome was “inactive”.
In the case of `Oc1cc(Cl)ccc1Oc1ccc(Cl)cc1Cl`, the outcome is reported as “inactive”.
For `O=S(=O)(O)C(F)(F)C(F)(F)C(F)(F)C(F)(F)C(F)(F)C(F)(F)C(F)(F)C(F)(F)F`, the outcome was “inactive”.

Target: Peroxisome proliferator-activated receptor gamma (Homo sapiens) (UniProt P37231)
Sequence (P37231 whole entry, looked up): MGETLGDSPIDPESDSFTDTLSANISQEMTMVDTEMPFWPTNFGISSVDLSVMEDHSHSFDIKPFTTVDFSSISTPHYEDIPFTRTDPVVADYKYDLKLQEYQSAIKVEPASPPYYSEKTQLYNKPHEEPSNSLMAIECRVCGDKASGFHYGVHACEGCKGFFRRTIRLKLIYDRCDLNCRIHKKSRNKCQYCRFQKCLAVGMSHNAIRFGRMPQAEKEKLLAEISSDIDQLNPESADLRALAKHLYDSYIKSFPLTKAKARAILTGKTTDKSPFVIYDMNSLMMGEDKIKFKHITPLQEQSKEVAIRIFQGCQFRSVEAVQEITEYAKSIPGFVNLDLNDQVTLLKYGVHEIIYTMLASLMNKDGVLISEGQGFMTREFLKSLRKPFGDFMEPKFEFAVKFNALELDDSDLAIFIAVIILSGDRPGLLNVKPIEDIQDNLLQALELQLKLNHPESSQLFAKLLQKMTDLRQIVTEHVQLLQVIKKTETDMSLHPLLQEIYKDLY
Assay: ATG_hPPARg_XSP1: Attagene TRANS-FACTORIAL Multi-Species (XSP1) HepG2 Assay for human Peroxisome Proliferator-activated Receptor gamma (PPARg) (AID 2283800)
Description: ATG_XSP1_multi-species_TRANS is a cell-based, multiplexed assay created by modifying the existing Attagene TRANS-FACTORIAL system to include a panel of nuclear receptors from some or all the following species: human (Homo sapiens), mouse (Mus musculus), frog (Xenopus laevis), zebrafish (Danio rerio), chicken (Gallus gallus), and turtle (Chrysemys picta). The ECOTOX-FACTORIAL format uses HepG2, a human liver cell line, with measurements taken at 24 hours after chemical dosing in a 24-well plate. Xsp1 included 3 nM 6-alpha-fluorotestosterone to partially stimulate the androgen receptor.ATG_hPPARg_XSP1 is one of 29 assay components measured or calculated from the ATG_XSP1_multi-species_TRANS assay. It is designed to make measurements of mRNA induction, a form of inducible reporter, as detected with fluorescence intensity signals by Reverse transcription polymerase chain reaction (RT-PCR) and Capillary electrophoresis technology.The assay endpoint ATG_hPPARg_XSP1 was analyzed in the positive analysis fitting direction relative to DMSO as the negative control and baseline of activity. Using a type of inducible reporter, measures of mRNA for gain-of-signal activity can be used to understand the reporter gene at the transcription factor-level as they relate to the gene PPARg. Furthermore, this assay endpoint can be referred to as a primary readout, because this assay has produced multiple assay endpoints where this one serves a reporter gene function. To generalize the intended target to other relatable targets, this assay endpoint is annotated to the nuclear receptor intended target family, where the subfamily is non-steroidal.
as §2
In the case of `COP(=S)(OC)Oc1ccc(SC)c(C)c1`, the AC50 is reported as 22.5 µM (active).
For `CCCN(CCC)c1c([N+](=O)[O-])cc(C(F)(F)F)cc1[N+](=O)[O-]`, the AC50 was 27.1 µM (active).
For `O=S1OCC2C(CO1)C1(Cl)C(Cl)=C(Cl)C2(Cl)C1(Cl)Cl` (stereo unspecified), the outcome was “inactive”.
In the case of `CCCN(CCOc1c(Cl)cc(Cl)cc1Cl)C(=O)n1ccnc1`, the AC50 is reported as 33.4 µM (active).
In the case of `CC1(C)C(C=C(Cl)Cl)C1C(=O)OC(C#N)c1ccc(F)c(Oc2ccccc2)c1` (stereo unspecified), the AC50 is reported as 11.1 µM (active).
In the case of `Oc1cc(Cl)ccc1Oc1ccc(Cl)cc1Cl`, the AC50 is reported as 9.39 µM (active).
With `CCOCN(C(=O)CCl)c1c(C)cccc1CC` the AC50 was 0.727 µM (active).
